For 89 compounds, inhibition results are on record in PubChem BioAssay AID488895 (Broad Institute, 2010).

The whole screen tested about 340,000 compounds, of which about 120 (0.035%) were called active. The entries come from a sample that favours actives as a whole. Values without a mark were called inactive.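 Rule for the calls: active = mean replicate inhibition at least 50% and at least half of replicates individually reaching 50%; inconclusive = only one of the two criteria met; inactive = neither criterion met.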

As a reminder, the inhibition is the relative decrease from the control value, in per cent.

A short description of this experiment: blockers of twin-arginine translocation in E. coli – MC4100, TorA-mCherry reporter, fluorescence, single point, primary screen (AID 488895).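 Note: exported cargo escapes ClpAP degradation while cytoplasmic cargo is degraded and loses fluorescence; 0% = median of neutral control wells and 100% = median of NaSCN control wells.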 The settings on record: E. coli MC4100 TorA-mCherry Tat export, at 10 µM, stronger effect = higher value.
`Cc1ccc(NC(=S)N(CCN(C)C)Cc2cccs2)cc1C`: the inhibition is -0.631%.

With `COc1ccc(-c2nonc2NC(=O)c2oc3ccc(F)cc3c2C)cc1OC`, the inhibition is -6.3%.

Turning to `CC1(C)C(=O)CCC2(C)C1=CCC1C2C(=O)CC2(C)C1CCC2(O)C(=O)CO` (centres undefined), the inhibition is -1.57%.

On to `O=C(NCCO)C(=O)NCC(c1ccc2c(c1)OCO2)N1CCN(c2ccc(F)cc2)CC1` (centres undefined), for which the inhibition was 0.936%.

For the compound `CCN(CCn1cccn1)Cc1nc(-c2ccc(C(=O)OC)cc2)no1`, the inhibition is 0.0185%.

Regarding `C=CCn1c(SCC(=O)Nc2ccc(NC(C)=O)cc2)nc2sc(C)c(C)c2c1=O`, the inhibition is -0.334%.

In the case of `COCCN1C(=O)C(=O)/C(=C(/O)c2ccc(S(=O)(=O)N3CCCCC3)cc2)C1c1ccc(OC)c(OC)c1` (centres undefined), the inhibition is -4.83%.

With `O=C(Nc1nnc(C2=COCCO2)o1)c1ccc([N+](=O)[O-])s1`, the inhibition was -7.65%.

Consider `CCn1cc(C(=O)NCCO)c(=O)c2cc(F)c(N3CCN(C)CC3)cc21`, for which the inhibition is 81.4% (active).

In the case of `NC(=O)C1(N2CCCCC2)CCN(C(=O)c2ccc(C#Cc3ccccc3)o2)CC1`, the inhibition was -3.45%.

Consider `COc1cc(NS(=O)(=O)c2ccc(NC(=O)c3ccc([N+](=O)[O-])cc3)cc2)ncn1`, for which the inhibition is -6.48%.

Regarding `CC1(C)CC(=O)C(CC(=O)N2CCC(Cc3ccccc3)CC2)C(=O)C1`, the inhibition was 3.6%.

Consider `C=CCn1c(SCc2c(C(=O)OC)sc(N)c2C(=O)OC)nnc1-c1ccc(Cl)cc1`, for which the inhibition was 0.305%.

As to `O=P(O)(CP(=O)(c1ccccc1)c1ccccc1)c1ccccc1O`, the inhibition was -10.9%.

With `CC(C)CN(CC(C)C)C(=O)CN1c2cccc3cccc(c23)S1(=O)=O`, the inhibition is 0.144%.

Take `O=C(NC(=S)NC1CCSC1=O)c1ccccc1F` (centres undefined): the inhibition was -9.37%.

Turning to `Cn1cc(CN2CCCCC2c2ccccn2)c(-c2ccc3c(c2)OCCO3)n1` (centres undefined), the inhibition is 3%.

Consider `O=C(NCc1ccco1)c1ccc(NS(=O)(=O)c2cccc([N+](=O)[O-])c2)cc1`, for which the inhibition was -12.7%.

On to `Cc1cc(C)cc(C(=O)N2CCN=C2SCc2ccc([N+](=O)[O-])cc2)c1`, for which the inhibition was 7.58%.

As to `CCN1CCN(C(=O)N[C@@H](C(=O)N[C@@H]2C(=O)N3C(C(=O)O)=C(CSc4nnnn4C)CS[C@H]23)c2ccc(O)cc2)C(=O)C1=O`, the inhibition was -0.914%.

Take `COc1ccccc1NC(=O)COC(=O)Cc1ccc(S(=O)(=O)N2CCCCC2)s1`: the inhibition is -5.48%.

Consider `COc1ccc(C2NCCCC2c2ccccc2)cc1` (centres undefined), for which the inhibition was 0.669%.

Turning to `COc1ccccc1N1CCN(C(=O)C2Cc3ccccc3CN2C(=O)c2ccco2)CC1` (centres undefined), the inhibition is -8.37%.

On to `O=C1NCCn2nc3ccccc3c21`, for which the inhibition was -31.2%.

In the case of `COCCCNC(=O)C1CC(=O)N(CCc2ccccc2)C1` (centres undefined), the inhibition was 4.61%.

On to `Cc1oc2cc3oc(=O)ccc3cc2c1C`, for which the inhibition is -9.08%.

With `COc1cccc(C(C(=O)NC2CCCC2)N(C(=O)c2ccco2)c2cccc(C(C)=O)c2)c1OC` (centres undefined), the inhibition is 7.67%.

For `COc1ccccc1NC(=S)N1CCN(c2ccc(F)cc2)CC1`, the inhibition was 1.21%.

For the compound `CC(C)CC(O)C1CCN(C(=O)CCc2nnc(-c3ccc4c(c3)OCO4)o2)CC1` (centres undefined), the inhibition was -2.64%.

Take `O=C(NCc1ccc(Cl)cc1)c1cc2c(nc3sccn32)s1`: the inhibition is -1.5%.

Consider `c1ccc2c(-c3nn4nnnc4c4ccccc34)cccc2c1`, for which the inhibition was 13.5%.

Turning to `CC(NC(=O)COc1cccnc1[N+](=O)[O-])c1ccc(Cl)cc1Cl` (centres undefined), the inhibition was -4.49%.

Consider `CC(=O)c1ccc(NC(=O)C(C)OC(=O)c2ccc(NS(=O)(=O)c3ccc4[nH]c(=O)[nH]c4c3)cc2)cc1` (centres undefined), for which the inhibition is -1.62%.

On to `COCCCNC(=O)CCc1nc2cccnc2n1Cc1ccc(OC)cc1`, for which the inhibition was 5.25%.

`CN(CCc1ccccc1)C(=O)c1cccc(NC(=O)Cc2cccc(NC(=O)C3CCCN(C(=O)C4CCC4)C3)c2)c1` (centres undefined): the inhibition was 2.65%.

As to `O=C1CCC/C(=N\NC(=O)NC2CCCCC2)C1`, the inhibition was 4.42%.

Regarding `CC(=O)NC(C(=O)NCC(N)=O)C(C)C` (centres undefined), the inhibition is -5.64%.

For `O=S(=O)(c1ccc(F)cc1)n1ccc(-c2cnc(-c3ccccc3)s2)n1`, the inhibition was 1.96%.

`COc1cc(C2CC(=O)Oc3cc(OC)c(OC)c(OC)c32)cc(OC)c1OC` (centres undefined): the inhibition was 0.529%.

As for `COC(=O)c1cc(NC(=O)CC2C(=O)NCCN2C(=O)c2ccc(F)cc2)cc(C(=O)OC)c1` (centres undefined), the inhibition was -6.39%.

Consider `O=C(COC(=O)c1ccc(N2CCCC2=O)cc1)c1ccc(OC(F)F)cc1`, for which the inhibition was 6.18%.

On to `O=C(Cc1ccccc1F)NC1CCSc2ccccc21` (centres undefined), for which the inhibition was -4.99%.

Take `O=C(/C=N/O)Nc1ccccc1`: the inhibition was 1.32%.

For `Cc1ccc(Cl)cc1NC(=O)COC(=O)C1CCCCC1`, the inhibition is 6.67%.

For the compound `CCc1c(O)cc2n(c1=O)-c1ccccc1C2(C)C`, the inhibition was -2.57%.

As to `Cn1c(SCC(=O)N2CCCC2)nnc1-c1ccc2c(c1)OCO2`, the inhibition is -0.749%.

Take `CCC(C)(C(=O)NC1CCCCC1)N(C)C(=O)c1ccc2c(c1)OCO2` (centres undefined): the inhibition is 4.87%.

Consider `COc1cccc(CCNC(=O)COc2cccc3c2OC(C)(C)C3)c1`, for which the inhibition was -3.07%.

Regarding `CCC(=O)N1c2ccccc2NC2=C(C(=O)CCC2)C1c1ccco1` (centres undefined), the inhibition was -4.89%.

With `COc1cccc(-c2ccc(SCC(=O)N3CCN(c4ccccc4)CC3)nn2)c1`, the inhibition was 2.75%.

`O=C(O)CCCn1cc(NC(=O)COc2cccc(Cl)c2)cn1`: the inhibition was -4.8%.

In the case of `CCn1cc(C(=O)NCCC(=O)NCCO)c(=O)c2cc3c(cc21)OCO3`, the inhibition was 0.475%.

In the case of `O=C(COc1coc(CN2CCN(c3ccccc3)CC2)cc1=O)N1CCc2ccccc21`, the inhibition was -5.1%.

`COc1cc2c(cc1OC)C(c1ccccc1Br)NC(=O)C2` (centres undefined): the inhibition is 4.97%.

With `COC(=O)C1CCN(CC(N)=O)CC1`, the inhibition is -3.53%.

`CC(C)(C)S(=O)(=O)N1Cc2cc(CO)cc(CCO)c2[C@H]1CCO`: the inhibition was -5.8%.

Take `CCCn1c(SCC(=O)c2ccc3c(c2)OCCO3)nnc1C(C)C`: the inhibition is 1.9%.

Turning to `CCc1ccccc1N1C(=O)C2C3CC(=O)C(c4ccccc43)C2C1=O` (centres undefined), the inhibition was -1.63%.

As to `Cc1ccc(/C=N/NC(=O)COc2ccccc2-c2ccccc2)cc1`, the inhibition is 0.565%.

For the compound `O=C(CN1CCN(S(=O)(=O)c2ccc(F)cc2)CC1)NC1CC1`, the inhibition was 2.17%.

Take `COC(CCN(C)C)(c1ccccc1)c1ccccc1`: the inhibition is -2.82%.

On to `CC(C)C(=O)Nc1ccc2c(c1)oc1ccccc12`, for which the inhibition is -2.62%.

For the compound `Cc1nn(C)c(Oc2ccc(Cl)cc2)c1C=O`, the inhibition is -0.515%.

Turning to `CCn1c(SCC(=O)c2ccc(Cl)s2)nnc1-c1cccs1`, the inhibition is -0.241%.

With `CCN(C(=O)c1cc([N+](=O)[O-])ccc1NCc1cccnc1)c1ccccc1`, the inhibition was -1.18%.

In the case of `O=C(/C=C/Nc1ccc(S(=O)(=O)Nc2cnc3ccccc3n2)cc1)c1cccnc1`, the inhibition was -0.716%.

Take `O=[N+]([O-])c1ncc(Br)cc1Nc1ccccc1`: the inhibition is -4.47%.

Consider `Cc1cc(C)c(OCCN2CC(C)OC(C)C2)c(Br)c1` (centres undefined), for which the inhibition was 24.1%.

Take `CCCOc1ccc2c3c(c(=O)oc2c1OCCC)CCC3`: the inhibition is 14.7%.

Take `C=CCN(CC=C)CCOc1ccccc1[N+](=O)[O-]`: the inhibition was -4.39%.

As to `CCCNC(=O)N1CCC(c2ccc3c(c2)OCO3)CC1`, the inhibition was 3.31%.

As to `CCn1cc(S(=O)(=O)c2cccc(C)c2)c(=O)c2cc(F)c(N3CCN(C)CC3)cc21`, the inhibition is -3.59%.

Turning to `COC(=O)c1cc2n(n1)CCCNC2=O`, the inhibition is -2.39%.

For the compound `Cc1cc(N2CCCC2=O)cc(C)c1S(N)(=O)=O`, the inhibition is -6.67%.

Turning to `Cc1ccc(CSCC2Nc3ccc(C(=O)N4CCN(c5ccc(F)cc5)CC4)cc3NC2=O)cc1` (centres undefined), the inhibition was -4.6%.

`CC(N)C12CC3CC(CC(O)(C3)C1)C2` (centres undefined): the inhibition was -2.5%.

Turning to `CCc1nnc(NS(=O)(=O)c2ccc(NC(=S)NC(=O)/C=C/c3cccs3)cc2)s1`, the inhibition was 3.92%.

`C=CCCC(=O)N1C[C@H]2CON(C)[C@H]2C[C@H]1c1cccc(Nc2ccccc2)c1`: the inhibition was 1.87%.

Consider `COCCCNC(=O)C1CC(=O)N(CCc2ccc(F)cc2)C1` (centres undefined), for which the inhibition is 3.6%.

As for `COCCCC1CCN(C(=O)C2CCC(=O)N(C3CCCCCC3)C2)CC1` (centres undefined), the inhibition is 1.02%.

For `CCn1cc(/C=C(\NC(=O)c2cc(OC)c(OC)c(OC)c2)C(=O)N2CCN(C)CC2)c2ccccc21`, the inhibition was 6.75%.

In the case of `CCc1ccc(NC(=O)c2ccc(Cn3cc([N+](=O)[O-])cn3)cc2)cc1`, the inhibition was 1.09%.

With `Cc1noc(C)c1CSCC(=O)Nc1ccc(Br)cc1Cl`, the inhibition is -0.881%.

As to `CCOC(=O)c1sc2nc(C)nc(SCC(N)=O)c2c1C`, the inhibition is -4.58%.

As to `COc1ccc(-c2nn(C)c(=O)c3ccccc23)cc1CNC(=O)C1CCCCC1`, the inhibition is 5.51%.

For the compound `CCCCCCCCCCCCC(NC(C)=O)(C(=O)OCC)C(=O)OCC`, the inhibition was 7.11%.

As for `Cc1cc(S(=O)(=O)NCc2ccccn2)c(Cl)cc1Cl`, the inhibition is -16.8%.

On to `CCOC(=O)N1CCC(N2Cc3cccc(C(=O)Nc4c(C)cccc4CC)c3C2=O)CC1`, for which the inhibition was 14.7%.

As for `CC(C)c1ccc(NC(=O)C2CCCN(S(=O)(=O)c3cccnc3)C2)cc1` (centres undefined), the inhibition is -2.58%.
